Some test systems named below: SR leukemia; RPMI-8226 leukemia; OVCAR-8 ovarian; OVCAR-5 ovarian; OVCAR-4 ovarian; SK-OV-3 ovarian; IGROV1 ovarian; OVCAR-3 ovarian; NCI/ADR-RES ovarian; T-47D breast; BT-549 breast; MDA-MB-435 melanoma; MCF7 breast; HCT-116 colon; HCC-2998 colon; KM12 colon; MDA-MB-468 breast; HS 578T breast; SW-620 colon.
What all share (experiment): NCI-60 one-dose screen, 48 h (100 = growth as untreated, 0 = no growth, -100 = all killed)
Conditions in all cases: 10 µM unless noted

About 83,000 compounds went through this panel and 20% of them were active in at least one assay; those are over-represented in the sample as a whole.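 48-hour exposure, single concentration, 96-well plates; percent growth endpoint where 0 means no net growth. Active: below 10.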 A number with no mark means an inactive call. The source made the active and inactive calls.

As to `Nc1cc2ccccc2c(=O)n1NC(=O)c1ccc(I)cc1`, the growth in the assay on SR leukemia is 88.3%; in the assay with RPMI-8226 leukemia, 98%; in the assay with OVCAR-8 ovarian it was 101%; in the assay on OVCAR-5 ovarian, 98.1%; with OVCAR-4 ovarian it was 100%; in the assay on SK-OV-3 ovarian, 91.9%. Also, the growth was 106% with IGROV1 ovarian; 104% in the assay on OVCAR-3 ovarian; 101% in the assay on NCI/ADR-RES ovarian; 101% in the assay on T-47D breast; 108% in the assay with BT-549 breast; 100% in the assay with MDA-MB-435 melanoma. Also, the growth in the assay with MCF7 breast is 93.2%; in the assay with HCT-116 colon it was 98%; with HCC-2998 colon, 114%; in the assay on KM12 colon it was 103%; with MDA-MB-468 breast, 98.9%.

Regarding `COc1cc(/C=C/C(=O)c2nnn(-c3ccc(Cl)cc3)c2C)cc(OC)c1OC`, the growth in the assay with SR leukemia is 5.48% (active); in the assay with RPMI-8226 leukemia, -7.65% (active); in the assay with OVCAR-8 ovarian, 31.8%; with OVCAR-5 ovarian it was 47.8%; in the assay on OVCAR-4 ovarian it was 34.7%; in the assay on SK-OV-3 ovarian, 59.4%. Besides, the growth in the assay with IGROV1 ovarian is 59.3%; in the assay with OVCAR-3 ovarian, 22.9%; with NCI/ADR-RES ovarian, 8.27% (active); in the assay on BT-549 breast, 36.8%; in the assay with MDA-MB-435 melanoma, 2.83% (active); in the assay with MCF7 breast it was 8.67% (active). Moreover, the growth in the assay on HCT-116 colon is 26.2%; in the assay on HCC-2998 colon it was 23.1%; in the assay with KM12 colon, 20.8%; in the assay on MDA-MB-468 breast it was -20.7% (active).

With `CC(=O)Nc1ccc(-c2cn(-c3cccc(C(=O)Nc4ccc(N5CCN(C)CC5)cc4)c3)nn2)cn1`, the growth in the assay with SR leukemia was 68%; in the assay on RPMI-8226 leukemia it was 70.4%; in the assay on OVCAR-8 ovarian, 81.6%; with OVCAR-5 ovarian it was 107%; in the assay with OVCAR-4 ovarian it was 93.4%; in the assay on SK-OV-3 ovarian, 93.8%. For the same molecule, the growth with IGROV1 ovarian is 88%; in the assay on OVCAR-3 ovarian it was 109%; in the assay on NCI/ADR-RES ovarian, 89.2%; with T-47D breast it was 94%; with BT-549 breast it was 74.6%; in the assay on MDA-MB-435 melanoma it was 100%. Besides, the growth with MCF7 breast was 45.9%; with HCT-116 colon it was 62.9%; in the assay on HCC-2998 colon, 85%; in the assay with KM12 colon, 68.9%; with MDA-MB-468 breast it was -9.89% (active).

Take `Cc1ccc([C@H]2C(C(=O)c3ccc(Cl)cc3)C3(N[C@@H]2c2ccccc2)C(=O)Nc2ccccc23)cc1` (stereo partly specified): the growth was 23.3% in the assay on SR leukemia; 6.4% (active) with RPMI-8226 leukemia; 66% in the assay on OVCAR-8 ovarian; 52.2% in the assay on OVCAR-5 ovarian; 53.2% in the assay with SK-OV-3 ovarian; 59.4% in the assay with IGROV1 ovarian. The growth in the assay with OVCAR-3 ovarian is 37.3%; with HS 578T breast, 60.3%; in the assay on NCI/ADR-RES ovarian, 35.4%; with T-47D breast, 14.3%; with BT-549 breast, 50.7%; in the assay with MDA-MB-435 melanoma it was 26.8%. The growth was 29.9% in the assay on SW-620 colon; 16% with MCF7 breast; 14% in the assay with HCT-116 colon; 23.7% in the assay with HCC-2998 colon; 25.9% with KM12 colon; 1.9% (active) in the assay with MDA-MB-468 breast.

`C=C1CC[C@@H]2[C@]3(C)COC(c4cn(-c5ccccc5)nc4-c4ccccc4)O[C@@H]3CC[C@@]2(C)[C@@H]1C/C=C1/C(=O)OC[C@H]1O` (stereo partly specified): the growth with SR leukemia was -32.7% (active); in the assay with RPMI-8226 leukemia, -10.3% (active); in the assay with OVCAR-8 ovarian, -49.5% (active); with OVCAR-5 ovarian, -50.5% (active); in the assay with OVCAR-4 ovarian, -30.4% (active); in the assay with SK-OV-3 ovarian, 12.6%. Also, the growth in the assay on IGROV1 ovarian is -76.7% (active); with OVCAR-3 ovarian, -77.8% (active); in the assay with NCI/ADR-RES ovarian, -69.4% (active); in the assay with T-47D breast, -62.9% (active); with BT-549 breast it was -88.9% (active); in the assay on MDA-MB-435 melanoma, -65.9% (active). Further, the growth in the assay with MCF7 breast was -9.94% (active); with HCT-116 colon, -97.5% (active); in the assay on HCC-2998 colon, -97.7% (active); with KM12 colon, -56.2% (active); in the assay on MDA-MB-468 breast, -90.1% (active).

Turning to `O=C(COc1ccc(NC(=O)Nc2ccc(Cl)c(Cl)c2)cc1)N=Nc1c(O)[nH]c2ccc(Br)cc12`, the growth in the assay with SR leukemia is 3.18% (active); with RPMI-8226 leukemia, 3.61% (active); in the assay on OVCAR-8 ovarian it was -59.9% (active); in the assay with OVCAR-5 ovarian it was -44.5% (active); in the assay with SK-OV-3 ovarian, -43.3% (active); with IGROV1 ovarian, -51% (active). Moreover, the growth in the assay with OVCAR-3 ovarian was -76.4% (active); with HS 578T breast, -5.94% (active); in the assay on NCI/ADR-RES ovarian, 82.4%; with T-47D breast it was -26.4% (active); with BT-549 breast it was -71.5% (active); in the assay on MDA-MB-435 melanoma, -51.3% (active). Besides, the growth is -21.2% (active) in the assay with SW-620 colon; -1.82% (active) with MCF7 breast; -60.6% (active) with HCT-116 colon; -67.3% (active) in the assay on HCC-2998 colon; -87.2% (active) in the assay with KM12 colon; -75% (active) in the assay on MDA-MB-468 breast.

With `COc1ccc(NC(=O)[C@H](CO)NC(=O)OC(C)(C)C)cc1C(=O)Nc1cccc(C2CC(=O)c3c(cc(OC)c(OC)c3OC)O2)c1` (stereo partly specified), the growth is 25.3% in the assay on SR leukemia; 23% in the assay with RPMI-8226 leukemia; 26.3% in the assay on OVCAR-8 ovarian; 113% in the assay on OVCAR-5 ovarian; 87.8% in the assay on SK-OV-3 ovarian; 43.1% in the assay with IGROV1 ovarian. For the same molecule, the growth in the assay with OVCAR-3 ovarian is 47.7%; in the assay on HS 578T breast, 53.6%; in the assay with NCI/ADR-RES ovarian it was 71.6%; with T-47D breast it was 25.8%; in the assay with BT-549 breast, 12.7%; in the assay with MDA-MB-435 melanoma, 41.1%. Moreover, the growth was 73.9% in the assay with SW-620 colon; 30% with MCF7 breast; 32.3% in the assay on HCT-116 colon; 83% in the assay on HCC-2998 colon; 43.8% in the assay on KM12 colon; 36.2% in the assay with MDA-MB-468 breast.

Regarding `CC(C)c1ccc2c(N)c(C(=O)Nc3cccc(C(F)(F)F)c3)sc2n1`, the growth was 40.4% with SR leukemia; 32.1% in the assay with RPMI-8226 leukemia; 90.7% with OVCAR-8 ovarian; 85% in the assay with OVCAR-5 ovarian; 78.1% in the assay on OVCAR-4 ovarian; 87.2% in the assay on SK-OV-3 ovarian. Moreover, the growth in the assay with IGROV1 ovarian was 108%; in the assay with OVCAR-3 ovarian, 94.1%; in the assay with NCI/ADR-RES ovarian, 71.7%; with T-47D breast, 51.8%; in the assay on BT-549 breast, 112%; in the assay on MDA-MB-435 melanoma, 82.5%. Besides, the growth in the assay on MCF7 breast was 70.3%; in the assay on HCT-116 colon, 81.4%; in the assay with HCC-2998 colon, 73.1%; in the assay with KM12 colon it was 43.2%; with MDA-MB-468 breast, 13.2%.

`COc1ccc2[nH]c(O)c(N=NC(=O)Cn3c(-c4ccccc4)nc4cc(C)ccc43)c2c1`: the growth in the assay on SR leukemia was 1.82% (active); in the assay with RPMI-8226 leukemia, 10.7%; in the assay on OVCAR-8 ovarian it was 1.93% (active); in the assay on OVCAR-5 ovarian it was 62.8%; in the assay on SK-OV-3 ovarian it was 89.9%; in the assay with IGROV1 ovarian, 51.9%. For the same molecule, the growth was 37.3% with OVCAR-3 ovarian; 25.6% in the assay with HS 578T breast; -5.85% (active) with NCI/ADR-RES ovarian; 30.3% with T-47D breast; -61.7% (active) with BT-549 breast; 43.7% in the assay with MDA-MB-435 melanoma. The growth with SW-620 colon is 47.2%; in the assay on MCF7 breast, 33%; in the assay on HCT-116 colon, -72.7% (active); in the assay with HCC-2998 colon it was 18.9%; in the assay on KM12 colon, 47.3%; in the assay on MDA-MB-468 breast, 34.4%.

The record behind these values is PubChem BioAssay (NCI).
